Screens (PubChem BioAssay)
A selection: hits, their analogues and other compounds. The true share with any hit is near 4.1%.
hgDAF-12 ag: hgDAF-12 agonism, primary luciferase screen; HEK293 GAL4-hgDAF12 UAS-luciferase reporter, agonist luminescence; normalized to butyrate control; activation, % at 6.8 µM; 1.8% of 370,000 active; AID 687014;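 active = activation above a cutoff set at the mean of all screened compounds plus 3 SD, cut at about 10% in these data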
DAX1 inh-1: inhibitors of DAX1 repression of SF-1 activated StAR promoter; HEK293T StAR-luciferase reporter, SF-1/DAX-1 repression relief; AID 652010; 1.1% of 370,000 active; inhibition, % at 6.8 µM;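 active = inhibition above the mean over all tested compounds plus 3 SD, cut at about 3.6% in these data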;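 also: higher inhibition means more luminescence from relief of DAX-1 repression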
DAX1 inh-2: NR0B1 (DAX1) inhibition | AID 504766 | P51843 | inhibition, % at 6.75 µM | HEK293 Gal4-DAX1 luciferase reporter, luminescence | 0.99% of 340,000 active;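 active = inhibition above the mean over all tested compounds plus 3 SD, cut at about 4.2% in these data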;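 also: inhibition shows as a rise in luminescence from relieved DAX1 repression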
Target sequence (P51843 207-470 limits assumed): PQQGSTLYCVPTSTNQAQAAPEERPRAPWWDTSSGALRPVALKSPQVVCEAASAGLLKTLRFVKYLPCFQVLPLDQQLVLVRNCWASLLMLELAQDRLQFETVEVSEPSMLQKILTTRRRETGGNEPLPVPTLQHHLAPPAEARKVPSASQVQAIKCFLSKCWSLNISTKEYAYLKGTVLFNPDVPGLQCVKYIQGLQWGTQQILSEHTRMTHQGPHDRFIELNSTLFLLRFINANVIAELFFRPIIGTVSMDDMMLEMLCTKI
hcDAF-12 act: activators of H. contortus DAF-12 nuclear receptor. 1.4% of 370,000 active. AID 652067. activation, % at 6.8 µM. HEK293 hcDAF-12 lit1-tk-luc reporter, luminescence; 0% DMSO, 100% Δ7-dafachronic acid;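 active = activation above the mean of all tested compounds plus 3 SD, cut at about 5.5% in these data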
ssDAF12 agonist: activators of S. stercoralis DAF-12 nuclear receptor. AID 652126. activation, % at 6.8 µM. 1% of 370,000 active. HEK293 ssDAF-12/GRIP1 lit1-tk-luc reporter, luminescence; % of 3 µM dafachronic acid response;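 active = activation above the mean over all tested compounds plus 3 SD, cut at about 0.9% in these data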
Numbers stand for hits; . = inactive; / = no result shown.

SMILES	hgDAF-12 ag	DAX1 inh-1	DAX1 inh-2	hcDAF-12 act	ssDAF12 agonist
COc1ccccc1CNC(=O)CSc1ccsc1[N+](=O)[O-]	11	.	.	.	.
C#CCSc1nnc(-c2ccc(O)cc2)o1	11	.	.	.	.
CCOC(=O)Cc1csc(NC(=O)c2cc3ccccc3o2)n1	.	.	.	.	.
Cc1cc(C(=O)C(=O)O)c(C)n1-c1ccc(Cl)c(Cl)c1	.	.	.	.	1.0
Cc1cc(C)c(NC(=O)C2CCCN2CCC(C)C)c(C)c1 (centres undefined)	.	.	4.8	.	.
COc1ccc(S(=O)(=O)N2N=C(c3ccc(NS(C)(=O)=O)cc3)CC2c2ccco2)cc1 (centres undefined)	.	.	.	5.6	1.3
O=S1(=O)c2c(NCc3ccco3)cccc2Oc2ccccc2CN1Cc1cn(Cc2ccc(Cl)cc2)nn1	.	.	/	.	.
c1ccc(-c2c[nH]c3cccc(C4CCCCC4)c23)cc1	.	.	/	.	.
Cc1ccc(NC(=O)c2ccccc2Cl)c(Cl)c1	10.7	.	.	.	.
CCOC(=O)C1=C(COC(=O)c2cccc(N(C)C)c2)NC(=O)NC1C (centres undefined)	.	4.2	.	.	.
COC(=O)C1=C(C)N(Cc2ccccc2C(F)(F)F)C(=NCc2cc(OC)c(OC)c(OC)c2)NC1CCc1ccccc1 (centres undefined)	.	.	/	.	.
Cc1ccc2nc(-c3ccncc3)[nH]c2c1	11	.	.	.	.
C/C(=N\NC(=O)c1cccc(F)c1)c1cccc(NC(=O)c2ccc(F)cc2)c1	.	.	.	.	.
CC(/C=N/NC(=O)Cn1cnc2ccccc21)=C\c1ccccc1	.	.	.	.	8.4
CCN(C(=O)Cn1nnc(-c2ccncc2)n1)c1ccccc1	.	.	/	.	.
CCc1cccc(C)c1NC(=O)CSc1n[nH]c(N)n1	.	4.2	.	.	.
c1ccc2[nH]c(-c3cscn3)nc2c1	12	.	.	.	.
O=C(COc1cccnc1[N+](=O)[O-])N1CCc2ccccc21	.	.	.	.	.
CCOC(=O)c1c(C)[nH]c(C(=O)OCC(=O)N(C)CC(=O)Nc2ccccc2Cl)c1C	.	.	.	.	1.0
COc1ccc(OCc2nc(N)nc(Nc3ccccc3)n2)cc1	.	.	.	.	.
COc1ccc(-c2cn3cc(C(=O)NN)ccc3n2)cc1	11.6	.	.	.	.
Nc1ncnc(Nc2ccc(F)cc2)n1	.	.	.	.	.
CC(=O)c1ccc(NC(=O)CC(C)S(=O)(=O)c2ccc3c(c2)CCN3C(C)=O)cc1 (centres undefined)	.	4.1	.	.	.
CCCc1cc(=O)[nH]c(SCCN2C(=O)c3ccccc3C2=O)n1	.	.	5.5	.	.
Cc1ccc2c(c1)N(CCCC(=O)NCc1ccc(F)cc1)C(=O)CO2	.	.	/	.	.
SMILES	hgDAF-12 ag	DAX1 inh-1	DAX1 inh-2	hcDAF-12 act	ssDAF12 agonist
Cc1ccc(NC(=O)[C@H](C)NC(=O)C2CCN(C(=O)[C@@H](N)CC(C)C)CC2)cc1	.	.	.	6.0	.
COCCCNC(=O)c1cc2c(-c3cccc(OC)c3)nn(C)c2s1	.	.	.	.	.
O=C(CN1C(=O)c2ccccc2S1(=O)=O)NC1CCCCCC1	13	.	6.2	.	.
COc1ccc(N=Cc2c(O)ccc3ccccc23)cc1	.	.	.	.	.
COc1ccc(-c2nc3cc(C)c(Br)c(C)n3c2CC2CCCCC2)cc1OC	.	.	/	.	.
O=C(COC(=O)C1=COCCO1)Nc1ccccc1	.	.	4.4	.	.
Cc1nn2c(-c3ccco3)nnc2c2ccccc12	.	.	.	5.9	.
CC(=O)c1cccc(OCc2cc(C(=O)N3C[C@H]4CC[C@H]3C4)no2)c1	.	.	.	.	.
COc1cccc(NC(=O)c2ccccc2F)c1	11	.	.	.	.
Fc1ccc(-c2n[nH]c(=S)n2N=Cc2cccc(OCc3ccccc3)c2)cc1	.	.	/	.	.
Cc1cccnc1CN1CCN(C(=O)CCc2nnc(CCc3ccccc3)o2)CC1	.	.	.	.	.
O=C(C1CCCN1C(=O)c1cccs1)N1CCc2ccccc21 (centres undefined)	.	.	.	6.0	.
c1ccc2c(-c3nc4ccccc4[nH]3)cccc2c1	.	.	.	.	.
OC(c1ccco1)c1nc(-c2cccs2)cs1 (centres undefined)	.	.	/	5.8	1.4
CSCCC(NS(=O)(=O)c1ccc2c(c1)oc(=O)n2C)C(=O)NC1CCN(Cc2ccccc2)CC1 (centres undefined)	.	.	.	6.4	.
CCCCCCCCNS(=O)(=O)CC1NCc2ccccc21 (centres undefined)	.	.	/	.	.
CCOc1ccc(/C=C2\SC(=S)N(N3C(=O)C4CC4C3=O)C2=O)cc1 (centres undefined)	.	.	.	5.7	.
C=CCNc1nnc(-c2ccncc2)s1	.	.	.	.	.
Cc1ccc(NC(=O)c2ccc(OCC3CCCO3)cc2)cc1 (centres undefined)	11.8	.	.	.	.
CCCCN1C(=O)N2Cc3cc(OC)ccc3C2CS1(=O)=O (centres undefined)	11	.	/	5.6	.
CN1C(=O)C[C@@](C#N)(C(=O)N2CCCC2)[C@H]1c1ccccc1	.	.	/	.	.
COC(=O)c1ccc(NN=Nc2ccc(C)cc2)cc1	11	.	.	6.0	.
CCCCc1cc(=O)oc2c(CN(C)C)c(O)c(Cl)cc12	.	.	.	.	1.3
CCN(CC)C(=O)Oc1ccc2cc(Br)ccc2c1	.	.	.	6.3	.
Cc1ccc(S(=O)(=O)N2CCN(C(=O)c3cc4c(s3)CCC(C)C4)CC2)cc1 (centres undefined)	.	.	.	.	.
OCC(O)/C=N/Nc1nc2ccccc2s1 (centres undefined)	.	.	.	.	.
N#C/C(=C\c1c(Cl)cccc1Cl)c1nc2ccccc2[nH]1	.	.	.	.	.
Cc1ccccc1Cn1nnc(-c2cccc(C(=O)O)c2)n1	12.2	.	.	.	.
COc1ccc(C(=O)NCCN(C)C)c2nc3ccccc3cc12	.	.	.	5.8	.
